The supplement of paper PMC10849652
Targets with a hit are over-represented here; the source holds about 7,900 in all. About 0.6% of all pairs of compound and target were hits. Unmarked numbers belong to inactive results.

Experiments:
Experiment in all cases: log2 fold change, soluble protein after heating vs DMSO (PISA); higher = thermal stabilisation; K562 cells, 10 uM, 30 min; active = over 0.2 and 3.5 SD of the protein, either way, in both replicates (recomputed)
[1] = compound: COC1=CC=C(C=C1)CN2C=CC3=C2C=C(C=C3)C(=O)NO
Procedure, shortened: (§1)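 K562 cells at 2×10^6 cells/mL were treated with 10 μM compound for 30 min. Aliquots were heated for 3 min across 48°C-58°C, pooled, and extracted in PBS with 0.5% NP-40 at 4°C; soluble protein was the supernatant after 21,000xg for 90 min. Soluble protein was quantified by TMTpro 16plex LC-MS/MS with channel sums equalised, and reported as log2 fold change in thermal stability against DMSO controls, with values from duplicates.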

filanesib = compound: CON(C)C(=O)N1N=C(c2cc(F)ccc2F)S[C@@]1(CCCN)c1ccccc1 [filanesib]
Procedure, shortened: as §1

zotarolimus = compound: CO[C@H]1C[C@@H]2CC[C@@H](C)[C@@](O)(O2)C(=O)C(=O)N2CCCC[C@H]2C(=O)O[C@H]([C@H](C)C[C@@H]2CC[C@H](n3cnnn3)[C@H](OC)C2)CC(=O)[C@H](C)/C=C(\C)[C@@H](O)[C@@H](OC)C(=O)[C@H](C)C[C@H](C)/C=C/C=C/C=C/1C [zotarolimus]
Procedure, shortened: as §1

idasanutlin = compound: COc1cc(C(=O)O)ccc1NC(=O)[C@@H]1N[C@@H](CC(C)(C)C)[C@](C#N)(c2ccc(Cl)cc2F)[C@H]1c1cccc(Cl)c1F [idasanutlin]
Procedure, shortened: as §1

alisertib = compound: COc1cc(Nc2ncc3c(n2)-c2ccc(Cl)cc2C(c2c(F)cccc2OC)=NC3)ccc1C(=O)O [alisertib]
Procedure, shortened: as §1

[2] = compound: COc1cc2nc(-c3cc(F)ccc3O)nc(N[C@@H]3CNC[C@H]3C(C)(C)O)c2cc1OC
Procedure, shortened: as §1

gefitinib = compound: COc1cc2ncnc(Nc3ccc(F)c(Cl)c3)c2cc1OCCCN1CCOCC1 [gefitinib]
Procedure, shortened: as §1

[3] = compound: COc1cccc2cc(-c3nc([C@H]4CC[C@H](C(=O)O)CC4)n4ncnc(N)c34)[nH]c12
Procedure, shortened: as §1

lapatinib = compound: CS(=O)(=O)CCNCc1ccc(-c2ccc3ncnc(Nc4ccc(OCc5cccc(F)c5)c(Cl)c4)c3c2)o1 [lapatinib]
Procedure, shortened: as §1

pictilisib = compound: CS(=O)(=O)N1CCN(Cc2cc3nc(-c4cccc5[nH]ncc45)nc(N4CCOCC4)c3s2)CC1 [pictilisib]
Procedure, shortened: as §1

[4] = compound: CS(=O)(=O)c1ccc(-c2cnc(N)c(C(=O)Nc3ccccc3)n2)cc1
Procedure, shortened: as §1

crizotinib = compound: C[C@@H](Oc1cc(-c2cnn(C3CCNCC3)c2)cnc1N)c1c(Cl)ccc(F)c1Cl [crizotinib]
Procedure, shortened: as §1

[5] = compound: C[C@@H]1COCCN1C2=NC(=NC(=C2)C3(CC3)S(=O)(=O)C)C4=C5C=CNC5=CC=C4
Procedure, shortened: as §1

[6] = compound: C[C@H](C1=CC=C(C=C1)C(=O)NC2=C3C=CNC3=NC=C2)N
Procedure, shortened: as §1

duvelisib = compound: C[C@H](Nc1ncnc2nc[nH]c12)c1cc2cccc(Cl)c2c(=O)n1-c1ccccc1 [duvelisib]
Procedure, shortened: as §1

gandotinib = compound: Cc1cc(Nc2cc(CN3CCOCC3)c3nc(C)c(Cc4ccc(Cl)cc4F)n3n2)n[nH]1 [gandotinib]
Procedure, shortened: as §1

tozasertib = compound: Cc1cc(Nc2cc(N3CCN(C)CC3)nc(Sc3ccc(NC(=O)C4CC4)cc3)n2)n[nH]1 [tozasertib]
Procedure, shortened: as §1

[7] = compound: Cc1cc(SCc2sc(-c3ccc(C(F)(F)F)cc3)nc2C)ccc1OCC(=O)O
Procedure, shortened: as §1

doramapimod = compound: Cc1ccc(-n2nc(C(C)(C)C)cc2NC(=O)Nc2ccc(OCCN3CCOCC3)c3ccccc23)cc1 [doramapimod]
Procedure, shortened: as §1

ispinesib = compound: Cc1ccc(C(=O)N(CCCN)[C@@H](c2nc3cc(Cl)ccc3c(=O)n2Cc2ccccc2)C(C)C)cc1 [ispinesib]
Procedure, shortened: as §1

Chain of UniProt P19174 (P19174 whole entry, looked up): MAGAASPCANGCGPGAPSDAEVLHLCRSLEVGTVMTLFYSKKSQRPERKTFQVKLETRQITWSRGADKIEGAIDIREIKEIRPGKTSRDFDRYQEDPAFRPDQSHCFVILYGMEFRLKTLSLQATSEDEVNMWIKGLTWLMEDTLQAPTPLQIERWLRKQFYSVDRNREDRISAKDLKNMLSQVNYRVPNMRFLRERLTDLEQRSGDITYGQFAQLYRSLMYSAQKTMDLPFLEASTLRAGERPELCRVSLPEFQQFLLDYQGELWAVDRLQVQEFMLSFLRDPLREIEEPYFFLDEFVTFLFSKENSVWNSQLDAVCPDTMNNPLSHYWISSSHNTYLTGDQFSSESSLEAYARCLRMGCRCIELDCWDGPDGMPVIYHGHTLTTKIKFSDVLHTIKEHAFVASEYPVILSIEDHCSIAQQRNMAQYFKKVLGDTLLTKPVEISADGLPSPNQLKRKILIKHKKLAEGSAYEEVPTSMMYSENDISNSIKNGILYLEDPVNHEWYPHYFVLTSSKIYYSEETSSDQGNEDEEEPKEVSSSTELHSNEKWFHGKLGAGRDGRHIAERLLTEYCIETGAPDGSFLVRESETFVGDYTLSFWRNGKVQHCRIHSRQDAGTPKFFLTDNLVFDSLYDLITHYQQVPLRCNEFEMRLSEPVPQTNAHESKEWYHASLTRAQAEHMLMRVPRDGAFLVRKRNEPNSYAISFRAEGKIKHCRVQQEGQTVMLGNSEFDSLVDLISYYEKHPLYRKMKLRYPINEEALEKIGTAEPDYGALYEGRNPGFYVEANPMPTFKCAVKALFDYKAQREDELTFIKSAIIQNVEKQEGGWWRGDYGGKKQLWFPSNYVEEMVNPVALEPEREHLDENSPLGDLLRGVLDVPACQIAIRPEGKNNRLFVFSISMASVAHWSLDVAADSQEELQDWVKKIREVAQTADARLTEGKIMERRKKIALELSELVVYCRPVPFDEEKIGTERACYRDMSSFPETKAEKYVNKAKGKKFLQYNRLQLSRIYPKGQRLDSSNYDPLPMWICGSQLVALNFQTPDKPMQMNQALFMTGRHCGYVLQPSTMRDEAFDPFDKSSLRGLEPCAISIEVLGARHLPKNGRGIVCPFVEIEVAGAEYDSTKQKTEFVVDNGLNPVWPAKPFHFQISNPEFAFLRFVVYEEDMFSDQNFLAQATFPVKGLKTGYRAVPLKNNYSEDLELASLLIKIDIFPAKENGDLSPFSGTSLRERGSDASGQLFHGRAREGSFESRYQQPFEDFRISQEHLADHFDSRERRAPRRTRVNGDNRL
Chain of UniProt Q8TAP8 (Q8TAP8 whole entry, looked up): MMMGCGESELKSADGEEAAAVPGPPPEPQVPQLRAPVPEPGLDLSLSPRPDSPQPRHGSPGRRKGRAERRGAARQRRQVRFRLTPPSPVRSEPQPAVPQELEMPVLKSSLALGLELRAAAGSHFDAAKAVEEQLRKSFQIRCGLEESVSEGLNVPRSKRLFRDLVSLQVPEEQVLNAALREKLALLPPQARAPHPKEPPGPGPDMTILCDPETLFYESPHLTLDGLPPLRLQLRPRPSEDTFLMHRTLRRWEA
Chain of UniProt O15305 (O15305 whole entry, looked up): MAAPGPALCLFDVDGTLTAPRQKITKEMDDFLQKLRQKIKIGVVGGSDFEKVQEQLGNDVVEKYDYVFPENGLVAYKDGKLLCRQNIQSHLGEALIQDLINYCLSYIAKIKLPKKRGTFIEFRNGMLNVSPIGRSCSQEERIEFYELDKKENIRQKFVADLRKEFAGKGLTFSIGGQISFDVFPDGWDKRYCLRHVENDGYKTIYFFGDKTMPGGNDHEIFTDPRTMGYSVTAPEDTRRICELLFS
Chain of UniProt P15735 (P15735 whole entry, looked up): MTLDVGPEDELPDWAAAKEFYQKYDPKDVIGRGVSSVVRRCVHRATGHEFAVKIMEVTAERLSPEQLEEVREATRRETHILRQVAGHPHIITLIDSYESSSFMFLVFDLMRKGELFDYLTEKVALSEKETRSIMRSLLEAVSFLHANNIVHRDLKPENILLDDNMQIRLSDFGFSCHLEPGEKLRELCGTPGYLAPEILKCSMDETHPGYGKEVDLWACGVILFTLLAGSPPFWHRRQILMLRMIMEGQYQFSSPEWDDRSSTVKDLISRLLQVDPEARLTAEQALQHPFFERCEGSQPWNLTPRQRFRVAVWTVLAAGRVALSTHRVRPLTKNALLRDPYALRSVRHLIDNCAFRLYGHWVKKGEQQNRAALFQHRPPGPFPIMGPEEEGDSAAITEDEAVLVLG
Chain of UniProt Q08752 (Q08752 whole entry, looked up): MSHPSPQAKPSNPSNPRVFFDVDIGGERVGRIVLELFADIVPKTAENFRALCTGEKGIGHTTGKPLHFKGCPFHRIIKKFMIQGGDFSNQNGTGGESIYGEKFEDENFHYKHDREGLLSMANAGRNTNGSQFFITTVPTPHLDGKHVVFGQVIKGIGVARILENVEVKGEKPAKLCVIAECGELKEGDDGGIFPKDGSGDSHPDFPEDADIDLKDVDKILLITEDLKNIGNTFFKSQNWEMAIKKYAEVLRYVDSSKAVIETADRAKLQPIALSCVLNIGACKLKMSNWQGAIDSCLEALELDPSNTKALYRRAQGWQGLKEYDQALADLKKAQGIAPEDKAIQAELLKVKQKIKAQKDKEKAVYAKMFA
Chain of UniProt Q8WUK0 (Q8WUK0 whole entry, looked up): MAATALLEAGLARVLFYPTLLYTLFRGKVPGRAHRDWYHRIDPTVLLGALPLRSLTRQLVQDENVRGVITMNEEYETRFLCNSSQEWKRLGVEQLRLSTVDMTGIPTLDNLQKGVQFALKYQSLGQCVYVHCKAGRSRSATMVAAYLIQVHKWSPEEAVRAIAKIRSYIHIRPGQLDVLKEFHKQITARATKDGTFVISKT
Chain of UniProt Q9NVM4 (Q9NVM4 whole entry, looked up): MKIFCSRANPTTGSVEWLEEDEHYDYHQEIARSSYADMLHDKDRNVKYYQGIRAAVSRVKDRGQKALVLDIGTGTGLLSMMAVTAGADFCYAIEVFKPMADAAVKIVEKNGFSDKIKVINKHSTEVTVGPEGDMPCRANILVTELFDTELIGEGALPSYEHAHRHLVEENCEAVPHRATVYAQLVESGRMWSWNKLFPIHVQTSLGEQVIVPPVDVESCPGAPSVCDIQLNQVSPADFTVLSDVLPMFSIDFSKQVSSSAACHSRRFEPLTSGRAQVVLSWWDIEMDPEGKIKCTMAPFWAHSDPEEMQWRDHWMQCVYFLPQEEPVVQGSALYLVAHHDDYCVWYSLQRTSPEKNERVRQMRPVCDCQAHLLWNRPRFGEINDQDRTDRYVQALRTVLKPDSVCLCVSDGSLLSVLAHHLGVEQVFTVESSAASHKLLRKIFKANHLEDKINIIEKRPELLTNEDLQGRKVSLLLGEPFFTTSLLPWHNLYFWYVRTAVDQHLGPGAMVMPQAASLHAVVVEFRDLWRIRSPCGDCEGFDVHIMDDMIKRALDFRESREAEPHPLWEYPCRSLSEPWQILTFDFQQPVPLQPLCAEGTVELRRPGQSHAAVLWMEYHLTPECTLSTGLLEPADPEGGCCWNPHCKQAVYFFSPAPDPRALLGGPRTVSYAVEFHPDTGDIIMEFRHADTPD
Chain of UniProt Q9NR22 (Q9NR22 whole entry, looked up): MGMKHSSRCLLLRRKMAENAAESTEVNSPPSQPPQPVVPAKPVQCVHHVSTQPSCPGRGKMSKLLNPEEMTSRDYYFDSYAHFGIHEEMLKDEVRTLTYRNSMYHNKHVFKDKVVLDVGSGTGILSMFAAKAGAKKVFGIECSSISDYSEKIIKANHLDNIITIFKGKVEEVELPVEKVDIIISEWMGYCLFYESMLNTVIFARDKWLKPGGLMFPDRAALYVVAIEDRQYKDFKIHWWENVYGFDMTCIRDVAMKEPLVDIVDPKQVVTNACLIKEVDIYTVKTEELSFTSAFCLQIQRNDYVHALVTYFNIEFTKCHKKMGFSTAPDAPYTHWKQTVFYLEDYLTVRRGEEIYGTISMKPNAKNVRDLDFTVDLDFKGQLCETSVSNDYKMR
Chain of UniProt Q86W56 (Q86W56 whole entry, looked up): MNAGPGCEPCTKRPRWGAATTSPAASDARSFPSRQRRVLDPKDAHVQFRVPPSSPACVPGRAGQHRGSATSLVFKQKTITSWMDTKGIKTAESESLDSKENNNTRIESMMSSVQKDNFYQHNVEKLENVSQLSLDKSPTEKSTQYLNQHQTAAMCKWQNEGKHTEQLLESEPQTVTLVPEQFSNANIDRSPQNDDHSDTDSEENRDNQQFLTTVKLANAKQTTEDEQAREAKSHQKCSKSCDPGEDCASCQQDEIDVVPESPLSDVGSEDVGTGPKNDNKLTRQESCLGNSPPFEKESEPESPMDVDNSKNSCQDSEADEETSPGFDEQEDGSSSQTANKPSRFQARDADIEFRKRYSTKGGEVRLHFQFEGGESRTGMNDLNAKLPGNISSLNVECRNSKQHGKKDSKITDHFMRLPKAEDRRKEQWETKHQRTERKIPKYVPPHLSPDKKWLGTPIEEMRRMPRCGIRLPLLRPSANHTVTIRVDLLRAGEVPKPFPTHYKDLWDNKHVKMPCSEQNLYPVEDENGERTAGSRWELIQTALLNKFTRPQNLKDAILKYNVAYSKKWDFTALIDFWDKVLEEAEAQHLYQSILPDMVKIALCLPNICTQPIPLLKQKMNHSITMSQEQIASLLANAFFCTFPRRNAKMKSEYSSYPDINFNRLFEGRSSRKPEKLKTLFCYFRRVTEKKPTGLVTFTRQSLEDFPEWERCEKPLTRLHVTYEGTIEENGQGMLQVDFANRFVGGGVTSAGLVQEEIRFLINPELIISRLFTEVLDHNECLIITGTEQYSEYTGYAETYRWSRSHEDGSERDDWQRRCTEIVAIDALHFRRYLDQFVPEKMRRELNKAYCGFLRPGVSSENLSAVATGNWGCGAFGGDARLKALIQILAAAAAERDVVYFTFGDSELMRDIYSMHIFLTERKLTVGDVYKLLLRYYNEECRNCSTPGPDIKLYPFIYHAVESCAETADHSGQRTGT
Chain of UniProt Q96A00 (Q96A00 whole entry, looked up): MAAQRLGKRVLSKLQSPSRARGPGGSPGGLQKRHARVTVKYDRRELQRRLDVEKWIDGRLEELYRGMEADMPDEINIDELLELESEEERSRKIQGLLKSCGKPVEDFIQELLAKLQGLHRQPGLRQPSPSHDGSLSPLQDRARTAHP

Target	log2 fold change [1]	log2 fold change (filanesib)	log2 fold change (zotarolimus)	log2 fold change (idasanutlin)	log2 fold change (alisertib)	log2 fold change [2]	log2 fold change (gefitinib)	log2 fold change [3]	log2 fold change (lapatinib)	log2 fold change (pictilisib)	log2 fold change [4]	log2 fold change (crizotinib)	log2 fold change [5]	log2 fold change [6]	log2 fold change (duvelisib)	log2 fold change (gandotinib)	log2 fold change (tozasertib)	log2 fold change [7]	log2 fold change (doramapimod)	log2 fold change (ispinesib)
PTPMT1 (UniProt Q8WUK0)	-0.084	-0.26	-0.027	-0.002	0.006	-0.327 (active)	-0.021	0.034	-0.064	0.02	0.086	-0.546 (active)	0.039	-0.026	0.118	-0.125	-0.001	0.109	-0.036	-0.429 (active)
PRMT7 (UniProt Q9NVM4)	-0.174	-0.072	-0.008	-0.004	-0.073	-0.037	0.05	-0.018	0.026	-0.009	0.063	-0.142	0.075	0.083	0.037	0.067	0.01	0.12	0.038	0.065
PPP1R14A (UniProt Q96A00)	0.016	0.031	-0.028	-0.013	-0.041	0.039	0.012	-0.079	-0.057	0.017	0.078	0.011	0.005	0.003	0.06	0.106	-0.017	-0.049	-0.086	0.319
POLR2M (UniProt P0CAP2)	-0.025	-0.004	-0.05	-0.022	-0.015	0.094	-0.08	0.054	-0.044	-0.254 (active)	0.028	0.074	0.097	0.044	0.164	0.141	-0.052	0.012	0.013	-0.055
PML (UniProt P29590)	-0.043	0.014	0.041	0.003	-0.022	-0.026	-0.015	-0.081	0.024	0.119	-0.011	0.017	0.025	-0.027	0.072	-0.019	0.07	-0.051	-0.054	-0.027
PKN1 isoform 2 (UniProt Q16512)	0.001	0.019	0.046	-0.05	-0.021	-0.217	0.001	-0.044	-0.009	-0.007	0.03	-0.233	-0.015	-0.12	0.001	-0.165	-0.052	0.075	0.022	-0.065
PPP1R35 (UniProt Q8TAP8)	0.003	0.026	-0.004	0.196	-0.003	-0.125	0.027	0.083	0.011	-0.068	-0.025	-0.036	0.179	-0.037	-0.071	0.044	0.007	0.025	0.024	-0.058
PIR (UniProt O00625)	-0.338 (active)	0.015	0.011	0.033	-0.038	0.085	0.061	0.011	0.018	0.077	0.004	0.042	0.019	-0.085	0.013	0.048	0.027	0.057	0.095	0.045
PLCG1 isoform 2 (UniProt P19174)	0.104	-0.139	0.038	0.017	0.05	0.012	-0.047	0.029	-0.003	0.046	0.016	-0.412 (active)	-0.09	0.16	-0.037	0.107	0.016	0.161	0.001	-0.178
PMM2 (UniProt O15305)	-0.054	-0.014	-0.01	0.011	0.009	0.071	0.016	0.034	-0.088	-0.113	0.006	0.08	0.013	0.012	0.056	-0.045	-0.017	-0.031	-0.015	0.009
PARG (UniProt Q86W56)	0.065	-0.057	0.048	-0.093	-0.114	0.013	0.023	0.094	0.013	-0.023	-0.027	-0.147	0.013	0.016	-0.005	-0.094	0.022	0.123	0.015	-0.148
PMM1 (UniProt Q92871)	-0.084	0.021	-0.003	0.022	-0.039	0.124	0.16	0.022	-0.02	-0.17	0.051	0.008	0.032	0.019	0.07	-0.075	-0.114	-0.011	0.027	0.026
PPID (UniProt Q08752)	0.041	0	0.056	-0.055	-0.009	0.093	0.112	-0.091	-0.041	0.039	0.055	-0.102	0.046	0.071	-0.024	-0.145	0.043	0.088	0.007	-0.08
PHKG2 (UniProt P15735)	0.014	-0.01	-0.051	0.007	-0.026	0.219	-0.063	0.015	0.105	-0.055	0.015	0	-0.097	0.053	-0.077	-0.017	-0.134	-0.006	0.044	0.018
PSMD8 (UniProt P48556)	-0.046	0.055	-0.016	0.015	-0.097	-0.038	-0.022	-0.061	0.066	0.097	0.034	0.011	-0.053	0.156	-0.016	0.002	0.008	0.059	0.028	0.015
PRMT8 (UniProt Q9NR22)	-0.143	-0.162	-0.014	-0.109	-0.028	-0.019	0.002	0.042	0.145	0.025	-0.046	-0.03	-0.043	0.024	0.012	-0.047	-0.024	0.045	-0.021	0.13
